Reference: PubChem BioAssay (NCATS)
Records with an inconclusive call do not appear. A call without a number means that no potency is given here. Activity calls are given as the source filed them. Calls come from the whole dose curve; as a rule, active = well fitted inhibition curve with a large enough effect; inconclusive = small, poorly fitted or top-dose-only effect; inactive = flat fitted curve, though single readings scatter.

The compounds below were run against Aldehyde dehydrogenase, mitochondrial (Homo sapiens) (UniProt P05091) (assay: qHTS for Inhibitors of the Aldehyde Dehydrogenase Family (ALDH2) Primary screen (AID 2061308; note: nearly all actives have a fitted effect of over 55% in size)). Conditions: ALDH2 enzyme inhibition qHTS, 1536-well; series mostly up to 56 µM.

| SMILES | Potency | activity change, negative = inhibition |
| --- | --- | --- |
| O=C(CCO[C@@H]1O[C@H](CO)[C@@H](O)[C@H](O)[C@H]1O)c1ccc(O)cc1 | inactive | – |
| C=C1[C@@H](C2=CC(=O)OC2)CC[C@@]2(O)[C@@H]1CC1[C@H]2CC[C@@H]2C[C@@H](O[C@H]3O[C@@H](C)[C@@H](O[C@@H]4O[C@H](CO[C@@H]5O[C@H](CO)[C@@H](O)[C@H](O)[C@H]5O)[C@@H](O)[C@H](O)[C@H]4O)[C@H](OC)[C@H]3O)CC[C@]12C (stereo partly drawn) | inactive | – |
| C=C(C)[C@@H]1CC[C@]2(C(=O)O)CC[C@]3(C(=O)O)[C@H](CCC4[C@@]5(C)CCC(=O)C(C)(C)C5CC[C@]43C)C12 (stereo partly drawn) | inactive | – |
| C[C@@H]1O[C@@H](O[C@H]2[C@H](O)[C@@H](O)[C@H](OC3CCC4(C)C5CCC(C)(C(CO)OC6OC(CO)C(O)C(O)C6O)CC5=CCC4C3(C)C)O[C@@H]2CO)[C@H](O)[C@H](O)[C@H]1O (stereo partly drawn) | inactive | – |
| CC(=O)c1c(C)cc(O[C@@H]2O[C@H](CO)[C@@H](O)[C@H](O)[C@H]2O)cc1O | inactive | – |
| Cc1coc2c1CC1OC1(C)CCC1OC1(C)C2 (stereo not drawn) | inactive | – |
| CC(=O)C12OC(C)(C)OC1CC1C3CCC4=CC(=O)C=CC4(C)C3(F)C(O)CC12C (stereo not drawn) | inactive | – |
| CC(C)=CCC[C@](C)(O[C@@H]1O[C@H](CO)[C@@H](O)[C@H](O)[C@H]1O)[C@H]1CC[C@]2(C)[C@@H]1[C@H](O)CC1[C@@]3(C)CC[C@H](O)C(C)(C)C3[C@@H](O[C@@H]3O[C@H](CO)[C@@H](O)[C@H](O)[C@H]3O[C@@H]3O[C@@H](C)[C@H](O)[C@@H](O)[C@H]3O)C[C@]12C (stereo partly drawn) | inactive | – |
| O=C1NC(Cc2ccccc2)C(=O)N2CCCC12 (stereo not drawn) | inactive | – |
| CC1=C2C=C(CO)C(CO)CCC2(C)CCC1=O (stereo not drawn) | inactive | – |
| CCN(CC)C(=O)c1ccc(Nc2nc(OCC3CCCCC3)c3[nH]cnc3n2)cc1 | inactive | – |
| CC(O)C1CCC2C3CCC4CC(OC5OC(C(=O)O)C(O)C(O)C5O)CCC4(C)C3CCC12C (stereo not drawn) | inactive | – |
| C/C1=C\CC[C@]2(C)O[C@@H]2[C@H](O)[C@H](C(C)C)[C@H](OC(=O)/C=C/c2ccccc2)C1 | inactive | – |
| CC(C)C[C@H](CC(=O)NO)C(=O)N[C@H](C(=O)N[C@@H](C)C(=O)NCCN)C(C)(C)C | – | 1.06% [at 11.2 µM] (inactive) |
| CC(=O)O[C@@H]1C[C@@]23C[C@@]24CC[C@H](O[C@@H]2OC[C@H](O)[C@H](O)[C@H]2O)C(C)(C)[C@@H]4CC[C@H]3[C@]2(C)[C@@H](O)C34O[C@H](C[C@@H](C)[C@@H]3[C@@]12C)[C@@H](C(C)(C)O)O4 | inactive | – |
| C=CC1(C)CC2=CCC3C(C)(C(=O)O)CCCC3(C)C2CC1OC(C)=O (stereo not drawn) | inactive | – |
| COc1ccc2c(c1)C(C(=O)N(Cc1ccc(N(C)C)cc1)c1ccc(C(C)C)cc1)CCC2 (stereo not drawn) | inactive | – |
| CC(C)(OC1OC(CO)C(O)C(O)C1O)C1CCC(O)(CO)C2CC(=O)C(C)(O)C2C1 (stereo not drawn) | inactive | – |
| C[C@H](/C=C/[C@@]1(O)[C@H](C)CC(=O)CC1(C)C)O[C@@H]1O[C@H](CO[C@@H]2OC[C@@H](O)[C@H](O)[C@H]2O)[C@@H](O)[C@H](O)[C@H]1O | inactive | – |
| O=C(O)c1ccnc2cc(C(OCC3CCC(F)(F)CC3)c3ccccc3Cl)[nH]c12 (stereo not drawn) | inactive | – |
| CN1CCN(c2ccc(Nc3cc(-c4cccc(-n5ccc6cc(C7CC7)cc(F)c6c5=O)c4CO)cn(C)c3=O)nc2)CC1 | inactive | – |
| CC(=O)N[C@H]1CCN(c2ccc(C3=NOC(CN[S+](=O)([O-])C(C)C)C3)cc2F)C1 (stereo partly drawn) | inactive | – |
| C=C(C(=O)O)[C@@H]1CC[C@@]2(C)CC[C@@H](O)C(=C)C2C1 (stereo partly drawn) | inactive | – |
| CCC(C)C(=O)O[C@H]1CCC=C2C=C[C@H](C)[C@H](CC[C@@H](O)C[C@@H](O)CC(=O)O)[C@H]21 (stereo partly drawn) | inactive | – |
| CCCCC1CCN(CCCC(=O)c2ccccc2C)CC1 | inactive | – |
| CC1(CO)CC[C@]2(C(=O)O[C@@H]3O[C@H](CO)[C@@H](O)[C@H](O)[C@H]3O)CC[C@]3(C)C(=CCC4[C@@]5(C)CC[C@H](O[C@@H]6O[C@H](C(=O)O)[C@@H](O)[C@H](O)[C@H]6O)C(C)(C)C5CC[C@]43C)C2C1 (stereo partly drawn) | inactive | – |
| O=C(c1ccc(Cl)cc1)N1CCN(c2ccnc3cc(Cl)ccc23)CC1 | inactive | – |
| CC(=O)OC[C@]12[C@H](OC(C)=O)[C@H](OC(=O)c3ccccc3)[C@@H]3[C@@H](OC(C)=O)[C@]1(OC3(C)C)[C@H](C)C[C@H](OC(=O)c1ccccc1)[C@@H]2OC(=O)c1ccccc1 | inactive | – |
